Source: PubChem BioAssay (EPA / NIEHS)
Active and inactive are the calls of the source. Rule for the calls: active = hit-call score of the fitted dose curve at least 0.9, where 1 is the maximum; inactive = score below 0.9.

The compounds below were run on Cyclin D1 (CCND1), CCND1 (gene 595) (assay: LTEA_HepaRG_CCND1: Life Technologies and Expression Analysis (LTEA) Assay for Cyclin D1 (CCND1) using HepaRG (AID 2283451;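 for AC50: differentiated human HepaRG liver cells in serum-free induction medium; TaqMan qRT-PCR transcript level normalised to ACTB GAPDH and POLR2A housekeeping genes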)). Settings: mRNA level, 48 h; actives raise or lower the signal.
Outline: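 Human liver HepaRG line; 48 h dosing, 8 conc. ≤100 uM, 0.5% DMSO; TaqMan qRT-PCR mRNA, 3 housekeeping genes; bidirectional curve fit vs DMSO.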
With CN(Cc1cnc2nc(N)nc(N)c2n1)c1ccc(C(=O)N[C@@H](CCC(=O)O)C(=O)O)cc1 the outcome was “inactive”. In the case of CCCCCCCCCCCCOS(=O)(=O)O, the outcome is reported as “inactive”. In the case of CCCCc1oc2ccccc2c1C(=O)c1cc(I)c(OCCN(CC)CC)c(I)c1, the outcome is reported as “inactive”. In the case of CN(C)CCOC(c1ccccc1)c1ccccc1, the outcome is reported as “inactive”. With O=C(c1ccccc1)c1ccccc1 the outcome was “inactive”. CCCCC=O was tested, and the outcome was “inactive”. CCCCCCCCCCCCCCC was tested, and the outcome was “inactive”. With CC(=O)Nc1ccc(O)cc1 the outcome was “inactive”. For O=C(CCCN1CCC(O)(c2ccc(Cl)cc2)CC1)c1ccc(F)cc1, the outcome was “inactive”. In the case of CCCCC(CC)C(=O)O (stereo unspecified), the outcome is reported as “inactive”. With Cc1[nH]nc2c1N=C(c1ccccc1Cl)c1cc([N+](=O)[O-])ccc1N2 the AC50 was 1220 nM (active). With OCC(CO)(CBr)CBr the outcome was “inactive”. With N=C(N)c1ccc(OCCCCCOc2ccc(C(=N)N)cc2)cc1 the outcome was “inactive”. For CCC(C)c1ccccc1O (stereo unspecified), the outcome was “inactive”. With O=C1NS(=O)(=O)c2ccccc21 the outcome was “inactive”. In the case of CS(=O)(=O)c1ccc([C@@H](CC2CCCC2)C(=O)Nc2cnccn2)cc1Cl, the outcome is reported as “inactive”.
